According to PubChem BioAssay (Tox21):
Where “and” joins values, the source holds several entries; their conditions need not be identical. Identical values can stand only once. Results filed as inconclusive are left out. The source holds several records for some structures; these can differ, active in one and inactive in another. Calls of active or inactive are those of the source. Unless noted, calls come from the whole dose curve; as a rule, active = well fitted curve in the direction sought with a large enough effect in the repeat runs; inconclusive = weak or mixed curves; inactive = no such curve, though single readings can be large; an effect the other way counts as inactive or inconclusive.

Columns and labels:
[1] = qHTS assay for small molecule agonists of the p53 signaling pathway (AID 651631; calls by dose curve; note: nearly all actives have a fitted effect of over 15% in size; note: potency is the fitted concentration of half-maximal effect)
Procedure, shortened: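 Agonist mode screen using a stably integrated beta-lactamase gene under p53 response elements in HCT-116 cells. Compound exposure lasts 16 h at 37 °C; fluorescence intensity is measured following 2 h FRET substrate loading.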

[2] = qHTS assay for small molecules that induce genotoxicity in human embryonic kidney cells expressing luciferase-tagged ATAD5 (AID 651632); note: nearly all actives have a fitted effect of over 15% in size
Procedure, shortened: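 HEK293T cells carrying luciferase-tagged ATAD5 were given compound or DMSO vehicle and incubated 16 hr at 37C, 5% CO2. Luciferase activity was read after 30 min at room temperature with Amplite; a rise signals genotoxic stress.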

[3] = qHTS assay for small molecule agonists of the p53 signaling pathway - cell viability (AID 651633; calls by dose curve;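 note: p53RE-bla HCT reporter cells with a stable beta-lactamase p53 reporter; series mostly up to about 83 µM; nearly all actives have a fitted effect of over 30% in size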)
Procedure, shortened: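 p53RE-bla cells were treated with compound for 16 hours at 37 C. Cytotoxicity was then measured as CellTiter-Glo luminescence after 30 min at room temperature.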

[4] = qHTS assay for small molecules that induce genotoxicity in human embryonic kidney cells expressing luciferase-tagged ATAD5 - cell viability (AID 651634; calls by dose curve; note: nearly all actives have a fitted effect of over 25% in size)
Procedure, shortened: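 HEK293T cells carrying luciferase-tagged ATAD5, 2,000 cells/well, exposed to compound for 15.5 hr at 37C. Viability read as live-cell protease activity by CellTiter-Fluor fluorescence after 30 min at 37C.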

[5] = qHTS assay for small molecule disruptors of the mitochondrial membrane potential - cell viability (AID 720634; calls by dose curve; note: nearly all actives have a fitted effect of over 20% in size; note: potency is the fitted concentration of half-maximal effect)
Procedure, shortened: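 HepG2 cells, 2,000 per well, attached overnight, then treated 1 hr at 37 C, 5% CO2. Viability read as ATP by CellTiter-Glo luminescence after 30 min at room temperature. Read in the same wells as the m-MPI membrane-potential dye assay.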

[6] = qHTS assay for small molecule disruptors of the mitochondrial membrane potential (AID 720635)
Procedure, shortened: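 HepG2 cells exposed to compound 1 hr at 37C, then Mito-MPS dye 30 min. Ratio read of aggregate (540/590 nm) versus monomer (490/535 nm) fluorescence.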

[7] = qHTS assay to test for compound auto fluorescence at 590 nm (red) in HepG2 cells (AID 720674)
Procedure, shortened: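 Seeding: 2,000 HepG2 cells/well, MEM/10% FBS, overnight 37 C. Dosing: compound vs DMSO. Incubation: 1 hr, 37 C, 5% CO2. Read: fluorescence 540 ex/590 em, Rose Bengal sodium as red reference.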

[8] = qHTS assay to test for compound auto fluorescence at 535 nm (green) in HepG2 cells (AID 720675)
[9] = qHTS assay to test for compound auto fluorescence at 460 nm (blue) in HEK293 cells (AID 720678)
Procedure, shortened: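 HEK293 cells (2,000/well, medium with 10% dialyzed FBS) attached 4-5 hr, then exposed to compound overnight at 37C, 5% CO2. Blue fluorescence read at 405/460 nm, with triamterene as reference fluorophore.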

[10] = qHTS assay to test for compound auto fluorescence at 590 nm (red) in HEK293 cells (AID 720679)
Procedure, shortened: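 HEK293 cells (2,000/well, 10% dialyzed FBS) attached 4-5 hr, then dosed with compound or DMSO and incubated overnight at 37C, 5% CO2. Red fluorescence read at 540/590 nm, Rose Bengal sodium as reference fluorophore.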

[11] = qHTS assay to test for compound auto fluorescence at 535 nm (green) in HEK293 cells (AID 720680)
[12] = qHTS assay to test for compound auto fluorescence at 460 nm (blue) in HEK293 cell free culture (AID 720681)
Procedure, shortened: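 Compounds were added to cell-free DMEM with 10% FBS and fluorescence read directly. The blue channel used 405 nm excitation and 460 nm emission, with triamterene as the reference fluorophore.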

[13] = qHTS assay to test for compound auto fluorescence at 535 nm (green) in HEK293 cell free culture (AID 720682)
Procedure, shortened: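 No cells present: wells hold DMEM supplemented with 10% FBS, into which compound or vehicle is pinned. Green emission is then recorded (485 nm excitation, 535 nm emission) and scaled to fluorescein.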

[14] = qHTS assay to test for compound auto fluorescence at 590 nm (red) in HEK293 cell free culture (AID 720683)
Procedure, shortened: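 Cell-free wells of DMEM with 10% FBS received compound, and intrinsic fluorescence was read at excitation/emission 540/590 nm. Values expressed as equivalence to Rose Bengal sodium.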

[15] = qHTS assay to test for compound auto fluorescence at 590 nm (red) in HepG2 cell free culture (AID 720684)
Procedure, shortened: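 Compounds are added to culture medium (MEM, 10% FBS) lacking cells, then fluorescence is read at excitation 540 nm, emission 590 nm, with Rose Bengal sodium as the equivalency standard.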

[16] = qHTS assay to test for compound auto fluorescence at 460 nm (blue) in HepG2 cell free culture (AID 720685)
Procedure, shortened: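 Compound (23 nL) or DMSO pinned into cell-free MEM with 10% FBS; blue fluorescence read at 405/460 nm excitation/emission, expressed as auto-fluorescence equivalency to triamterene.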

[17] = qHTS assay to test for compound auto fluorescence at 535 nm (green) in HepG2 cell free culture (AID 720686)
[18] = qHTS assay to test for compound auto fluorescence at 460 nm (blue) in HepG2 cells (AID 720687)
Procedure, shortened: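 HepG2 cells in MEM with 10% FBS, attached overnight at 37 C, were exposed to compound or DMSO for 1 hr at 37 C, 5% CO2. Blue fluorescence was read at 405/460 nm, with triamterene as reference fluorophore.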

[19] = biological target: Glucocorticoid receptor (Homo sapiens) (UniProt P04150); experiment: qHTS assay to identify small molecule agonists of the glucocorticoid receptor (GR) signaling pathway (AID 720691; active = well fitted activation curve with a large enough effect in the signal ratio in the repeat runs, not every such curve was filed as active; the % refers to the signal ratio; note: potency is the fitted concentration of half-maximal effect)
Procedure, shortened: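 GR-bla HeLa cells carrying a GRE-driven beta-lactamase reporter, exposed to compounds for 18 h at 37 C. Reporter activation read as fluorescence after 2 h with LiveBLAzer B/G FRET substrate at room temperature.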

[20] = biological target: Glucocorticoid receptor (Homo sapiens) (UniProt P04150); experiment: qHTS assay to identify small molecule antagonists of the glucocorticoid receptor (GR) signaling pathway (AID 720692; active = well fitted inhibition curve with a large enough effect in the signal ratio in the repeat runs, not every such curve was filed as active; the % refers to the signal ratio; note: potency is the fitted concentration of half-maximal effect)
Procedure, shortened: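 GR-bla HeLa cells carrying a GRE-driven beta-lactamase reporter received compound after 4 h plating, then dexamethasone (5 nM final). After 18 h at 37C, the FRET substrate was loaded for 2 h at room temperature and fluorescence read.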
% is set by controls: 0 for no effect and ±100 for the full control effect.

Chain of Glucocorticoid receptor (Homo sapiens) (P04150 whole entry, looked up): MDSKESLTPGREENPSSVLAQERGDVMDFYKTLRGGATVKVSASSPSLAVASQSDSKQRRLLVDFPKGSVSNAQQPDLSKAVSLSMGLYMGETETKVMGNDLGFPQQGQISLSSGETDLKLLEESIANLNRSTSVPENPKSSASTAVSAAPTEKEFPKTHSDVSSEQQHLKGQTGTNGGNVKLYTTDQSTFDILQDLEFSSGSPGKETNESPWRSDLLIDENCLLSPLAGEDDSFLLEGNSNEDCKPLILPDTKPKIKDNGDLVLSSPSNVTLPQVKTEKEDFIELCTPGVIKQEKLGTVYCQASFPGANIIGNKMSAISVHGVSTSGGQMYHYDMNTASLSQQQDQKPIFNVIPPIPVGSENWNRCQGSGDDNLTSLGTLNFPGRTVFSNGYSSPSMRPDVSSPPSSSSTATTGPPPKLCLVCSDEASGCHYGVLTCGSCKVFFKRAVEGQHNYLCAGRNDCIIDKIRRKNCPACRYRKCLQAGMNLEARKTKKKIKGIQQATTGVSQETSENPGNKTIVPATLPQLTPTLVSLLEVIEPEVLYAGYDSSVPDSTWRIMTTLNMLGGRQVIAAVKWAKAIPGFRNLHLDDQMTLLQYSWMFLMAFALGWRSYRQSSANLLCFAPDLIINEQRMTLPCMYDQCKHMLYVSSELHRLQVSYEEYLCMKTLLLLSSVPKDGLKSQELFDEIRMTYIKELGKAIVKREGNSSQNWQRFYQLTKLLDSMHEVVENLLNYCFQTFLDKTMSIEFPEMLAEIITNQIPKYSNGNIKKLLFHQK

C[C@]12CC[C@H]3[C@@H](CCC4=CC(=O)CC[C@@H]43)[C@@H]1CC[C@@H]2OC(=O)CCc1ccccc1
inactive: Potency [1] | Potency [2] | Potency [3] | Potency [4] | Potency [5] | Potency [6] | outcome [7] | outcome [8] | outcome [9] | outcome [10] | outcome [11] | outcome [12] | outcome [13] | outcome [14] | outcome [15] | outcome [16] | outcome [17] | outcome [18] | Potency [19]
active: Potency [20] 6.74 µM

CCCC(C)(COC(N)=O)COC(=O)NC(C)C (centres undefined)
inactive: Potency [1] | Potency [2] | Potency [4] | Potency [5] | Potency [6] | outcome [7] | outcome [8] | outcome [9] | outcome [10] | outcome [11] | outcome [12] | outcome [13] | outcome [14] | outcome [15] | outcome [16] | outcome [18]

SCc1ccccc1
inactive: Potency [1] | Potency [2] | Potency [3] | Potency [5] | outcome [7] | outcome [8] | outcome [9] | outcome [10] | outcome [11] | outcome [12] | outcome [13] | outcome [14] | outcome [15] | outcome [16] | outcome [17] | outcome [18] | Potency [19]

COC(=O)Cc1ccccc1
inactive: Potency [1] | Potency [2] | Potency [3] | Potency [4] | Potency [5] | outcome [7] | outcome [8] | outcome [9] | outcome [10] | outcome [11] | outcome [12] | outcome [13] | outcome [14] | outcome [15] | outcome [16] | outcome [17] | outcome [18] | Potency [19] | Potency [20]

CC(Oc1cccc(Cl)c1)C(=O)O (centres undefined)
inactive: Potency [1] | Potency [2] | Potency [3] | Potency [4] | Potency [5] | Potency [6] | outcome [7] | outcome [8] | outcome [9] | outcome [10] | outcome [11] | outcome [12] | outcome [13] | outcome [14] | outcome [15] | outcome [16] | outcome [17] | outcome [18] | Potency [19] | Potency [20]

CCOC(=O)c1cncn1C(C)c1ccccc1 (centres undefined)
inactive: Potency [1] | Potency [2] | Potency [3] | Potency [5] | fluorescence, relative to Rose Bengal [7] -0.315% [at 18.6 µM] | fluorescence, % of fluorescein control [8] 0.021% [at 18.6 µM] | fluorescence, % of triamterene [9] -0.152% [at 18.6 µM] | fluorescence, % of fluorescent control [10] 0.134% [at 18.6 µM] | fluorescence, % of fluorescein [11] -0.183% [at 18.6 µM] | fluorescence, % of fluorescent control [12] -0.0565% [at 18.6 µM] | activity change [13] -0.219% [at 18.6 µM] | fluorescence, % of fluorescent control [14] 0.175% [at 18.6 µM] | fluorescence, % of Rose Bengal [15] 0.117% [at 18.6 µM] | fluorescence, % of fluorescent control [16] -0.0673% [at 18.6 µM] | fluorescence, % of fluorescein control [17] 0.0291% [at 18.6 µM] | fluorescence, % of fluorescent control [18] 0.278% [at 18.6 µM] | Potency [19]

Cc1cnc(C2=NC(C)(C(C)C)C(=O)N2)c(C(=O)O)c1 (centres undefined)
inactive: Potency [1] | Potency [3] | Potency [4] | Potency [5] | outcome [7] | outcome [8] | outcome [9] | outcome [10] | outcome [11] | outcome [12] | outcome [13] | outcome [14] | outcome [15] | outcome [16] | outcome [17] | Potency [19] | Potency [20]

CCCCC(CC)COC(=O)c1c(Br)c(Br)c(Br)c(Br)c1C(=O)OCC(CC)CCCC (centres undefined)
inactive: Potency [1] | Potency [3] | Potency [4] | Potency [5] | outcome [7] | outcome [8] | outcome [10] | outcome [11] | outcome [12] | outcome [13] | outcome [14] | outcome [15] | outcome [16] | outcome [17] | Potency [20]
active: Potency [19] 33.8 µM

O=[N+]([O-])/C=C/c1ccccc1
active: Potency [1] 2.47 µM and 2.43 µM | Potency [20] 15.7 µM and 17.4 µM
inactive: outcome [7] | outcome [8] | outcome [9] | outcome [10] | outcome [11] | outcome [12] | outcome [13] | outcome [14] | outcome [15] | outcome [16] | outcome [18]
62.1 µM (active) and inactive: Potency [5]

CCOC(=O)c1cn2nc(OP(=S)(OCC)OCC)cc2nc1C
inactive: Potency [1] | Potency [3] | Potency [4] | outcome [7] | outcome [8] | outcome [9] | outcome [10] | outcome [11] | outcome [12] | outcome [13] | outcome [14] | outcome [16] | outcome [17] | outcome [18] | Potency [19] | Potency [20]

FC(F)OC(F)(F)C(F)Cl (centres undefined)
inactive: Potency [1] | Potency [4] | Potency [5] | Potency [6] | outcome [7] | outcome [8] | outcome [9] | outcome [10] | outcome [11] | outcome [12] | outcome [13] | outcome [14] | outcome [15] | outcome [16] | outcome [17] | Potency [19] | Potency [20]

C#C[C@]1(O)CC[C@H]2[C@@H]3CCC4=CC(=O)CCC4=C3C=C[C@@]21CC
inactive: Potency [1] | Potency [3] | Potency [4] | outcome [7] | outcome [8] | outcome [9] | outcome [10] | outcome [11] | outcome [13] | outcome [14] | outcome [15] | outcome [16] | outcome [17] | outcome [18]
active: Potency [20] 0.379 µM

C1CS1
inactive: Potency [1] | Potency [3] | Potency [4] | Potency [5] | outcome [7] | outcome [8] | outcome [9] | outcome [10] | outcome [11] | outcome [12] | outcome [13] | outcome [14] | outcome [15]

CCCBr
inactive: Potency [1] | Potency [2] | Potency [4] | Potency [5] | Potency [6] | outcome [7] | outcome [8] | outcome [10] | outcome [11] | outcome [12] | outcome [13] | outcome [14] | outcome [16] | outcome [17] | outcome [18] | Potency [19] | Potency [20]

C[C@H](N)[C@H](O)c1ccc(O)c(O)c1
inactive: Potency [1] | Potency [4] | Potency [5] | outcome [7] | outcome [8] | outcome [9] | outcome [10] | outcome [11] | outcome [12] | outcome [13] | outcome [14] | outcome [15] | outcome [16] | outcome [17]

NC(=O)CF
inactive: Potency [1] | Potency [2] | Potency [4] | Potency [5] | Potency [6] | outcome [7] | outcome [8] | outcome [10] | outcome [11] | outcome [12] | outcome [13] | outcome [14] | outcome [15] | outcome [17] | Potency [19] | Potency [20]
